High-throughput results as filed in PubChem.
Only some compounds are listed: those with a hit (about 7.5% of all), similar ones and a draw of the others.
Rab9 prom act – activates the Rab9 promoter; Potency, µM (highest dose often 9.22 µM), for inactives: at the top dose activation, negative = inhibition, most hits filed as activators; hit rate 2.8% among 320,000; Huh7 Rab9 promoter-luciferase reporter, luminescence, 24 h; note: % of control where 0% means no effect; nearly all actives have a fitted effect of over 60% in size
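Huh7 reporter line, Rab9 promoter upstream of luciferase. Compound exposure 24 h at 37 °C in reduced-serum medium with 10% FBS. Read-out: luminescence.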
ELG1 genotoxic – induces genotoxicity in HEK293T cells with luciferase-tagged ELG1. HEK293T ELG1-luciferase reporter, luminescence, 16 h. Potency, µM (highest dose often 46 µM), without a hit: at the top dose activity change, positive = activation, actives largely listed as activators. hit rate 1.3% among 330,000; note: % of control where 0% means no effect; nearly all actives have a fitted effect of over 60% in size
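Luminescence read-out: rising ELG1-luciferase signal, reflecting elevated ELG1 protein under genetic stress, flags genotoxic compounds. Cells were treated for 16 hr at 37 °C before ONE-Glo detection.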
NPC1 promoter act – activates the NPC1 promoter. Huh7 NPC1 promoter luciferase reporter, 24 h. Potency, µM (series often up to 9.22 µM), for inactives: at the top dose activation, hits mostly activators. hit rate 2.4% among 320,000. AID 485313; note: % of control where 0% means no effect; nearly all actives have a fitted effect of over 60% in size
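Luciferase expression driven by the NPC1 promoter was measured in stably transfected Huh7 cells after a 24 h compound incubation, using a luciferase reagent and a luminescence read.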
FLuc modulator – firefly luciferase modulation, counter-screen for miR-21 project. P08659. purified FLuc, Km substrates, luminescence inhibition. Potency, µM (top dose mostly 57.5 µM), without a hit: top-dose activity change, negative = inhibition, usual class: inhibitors. hit rate 6.9% among 360,000. AID 588342;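 note: plate controls were vehicle for no effect and reference inhibitor for full effect; nearly all actives have a fitted effect of over 55% in size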
Target sequence (P08659 whole entry, looked up): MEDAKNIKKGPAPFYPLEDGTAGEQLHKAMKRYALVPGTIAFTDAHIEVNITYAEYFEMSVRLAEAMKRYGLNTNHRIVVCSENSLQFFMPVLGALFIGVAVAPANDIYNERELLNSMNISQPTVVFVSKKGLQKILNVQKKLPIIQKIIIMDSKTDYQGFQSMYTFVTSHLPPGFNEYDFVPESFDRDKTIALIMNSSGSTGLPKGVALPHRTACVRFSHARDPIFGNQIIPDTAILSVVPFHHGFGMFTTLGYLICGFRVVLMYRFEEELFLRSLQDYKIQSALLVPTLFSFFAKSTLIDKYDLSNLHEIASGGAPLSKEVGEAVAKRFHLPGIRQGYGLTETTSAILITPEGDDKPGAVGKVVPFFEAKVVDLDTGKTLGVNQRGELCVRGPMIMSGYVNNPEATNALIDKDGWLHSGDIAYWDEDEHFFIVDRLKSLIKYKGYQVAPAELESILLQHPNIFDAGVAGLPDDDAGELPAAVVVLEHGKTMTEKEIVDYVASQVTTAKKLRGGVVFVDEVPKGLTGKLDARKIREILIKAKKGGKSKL
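Biochemical qHTS of compounds, final roughly 60 µM downward over six points, against 10 nM purified firefly luciferase using Km concentrations of substrates (10 uM D-luciferin, 10 uM ATP) in Tris acetate pH 7.5 buffer; luminescence output.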
SMN2 splice up – enhancers of SMN2 splice variant expression | Potency, µM (doses to about 46.1 µM), without a hit: at the top dose activity change, positive = activation, most hits filed as activators | HEK293 SMN2-luciferase splicing reporter, luminescence, 30-36 h | hit rate 2.8% among 210,000; note: % of control where 0% means no effect; nearly all actives have a fitted effect of over 55% in size
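HEK293 cells carry an SMN2 minigene-luciferase reporter in which exon 7 inclusion puts luciferase in frame. Cells were seeded at 2000 cells/well, attached for 10-12 hours, then exposed to compounds for 30-36 hours at 37C before ONE-Glo luminescence.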
The depositor's hits bear a star; u = inconclusive; x = no result shown; [ ] = another dose, or the depositor's remark. Calls come from the whole dose curve; as a rule, active = well fitted curve in the direction sought with a large enough effect; inconclusive = small, poorly fitted or top-dose-only effect, or another doubt; inactive = no such curve, though single readings can be large; an effect the other way counts as inactive or inconclusive. Potency is the fitted concentration of half-maximal effect.

SMILES | Rab9 prom act | ELG1 genotoxic | NPC1 promoter act | FLuc modulator | SMN2 splice up
O=C(c1cc(-c2cccc(O)c2)on1)N1CCCCC1 | u | 3.7µM* | u | 3µM* | u
COc1ccc(Cc2nc(C(=O)Nc3ccc(F)cc3)cs2)cc1 | 12% | 6% | 2% | u | -32%
COc1cc(/C=C2\CC/C(=C\c3ccc(OCCO)c(OC)c3)C2=O)ccc1OCCO | -2% | -4% | -3% | -9% | -24%
C/C=C/c1ccc(O)c(OC)c1 | 2% | -18% | -3% | -1% | -2%
Oc1ccccc1C=NCCN=Cc1ccccc1O | 1% | 0% | 0% | -7% | x
COc1ccc(N=Nc2nc(-c3ccccc3)c(-c3ccccc3)[nH]2)cc1 | -4% | -8% | 0% | 9.5µM* | 2%[1.84 µM]
Oc1ccc(CN2CCC(Cc3ccccc3)CC2)c2cccnc12 | -17% | u | -49% | 0% | -106%
CCOC(=O)C(NCCc1ccccc1F)(NC(C)=O)C(F)(F)F (centres undefined) | -4% | 0% | -1% | 3% | -7%
COc1ccc(N2CCN(C(=O)c3ccc4c(=O)n(CCc5ccc(OC)c(OC)c5)c(=O)[nH]c4c3)CC2)cc1 | -17% | -12% | -25% | -2% | -59%
Cc1ccccc1C(=O)NC1CCN(Cc2nnnn2C(C)(C)C)CC1 | -1% | -3% | -2% | -1% | x
CCCSc1cc(Cl)nc(N)n1 | -1% | 4% | -7% | 2% | x
CCCCCCCCC(=O)NCCOc1ccc(OC)cc1 | -2% | -1% | 0% | -1% | -1%
Cc1ccc(-n2nc3c(=O)n(C(C)C(=O)NCc4ccccc4C)nc(C)c3c2C)cc1 (centres undefined) | x | x | x | -14% | x
COc1ccc(/C=N/NC(=O)C(N)=O)c(OC)c1OC | -3% | 4% | -4% | 0% | -3%
O=C(Cc1ccccc1)Nc1ccc(C(=O)NCc2ccccc2)cc1 | 0% | 4% | -3% | -1% | x
CC(C)c1cc(C(=O)NCc2ccco2)no1 | u | 15µM* | 13% | -14% | u
O=C(c1cc2ccccc2oc1=O)N(Cc1cccs1)C1CCS(=O)(=O)C1 (centres undefined) | u | 18µM* | 30% | 19µM* | 17%
CCOc1ccc2nc(NC(=O)c3ccco3)sc2c1 | 0.32µM* | 1.3µM* | 0.32µM* | 0.67µM* | x
CC(=O)c1cc2c(cc1NS(=O)(=O)c1ccccc1)OCO2 | 20% | 16µM* | 12% | 3% | -17%
O=C(c1ccc(-c2ccc([N+](=O)[O-])cc2)o1)N1CCCCCCC1 | u | 11% | u | 11µM* | x
COc1cc(C(=O)Nc2cc(C)c(O)c(-c3nc4ccccc4s3)c2)cc(OC)c1OC | x | x | x | -11% | 14%
COc1ccccc1OC(=O)CCN1c2ccccc2Sc2ccccc21 | -8% | 2% | -4% | 0% | 1%
Cc1cc2c(=O)[nH]c(N)nc2nc1C | x | x | x | x | -2%[9.22 µM]
c1ccc(-c2cn3nc(-c4ccccc4)cnc3n2)cc1 | 0.45µM* | u | 0.63µM* | 0.21µM* | 2µM*
O=C(Nc1cccc(F)c1)N(Cc1ccc(Cl)cc1)CC(O)C(F)(F)F (centres undefined) | -2% | -5% | -2% | 1% | -85%
SMILES | Rab9 prom act | ELG1 genotoxic | NPC1 promoter act | FLuc modulator | SMN2 splice up
Cc1oc2cc3oc(=O)c(CCC(=O)NCCCC(=O)O)c(C)c3cc2c1C | -2% | 1% | -2% | u | x
CCCCN1C(C)=CC(=C2C(=O)c3ccccc3C2=O)C=C1C | 0.4µM* | 0.82µM* | 0.5µM* | 1.5µM* | -25%
COc1cccc(NC(=O)c2cc3ccccc3oc2=O)c1 | 2.5µM* | 0.92µM* | 1.4µM* | 0.24µM* | x
Cc1csc(SCc2nnc(-c3ccccc3Br)o2)n1 | 1.8µM* | u | 1.4µM* | 1.7µM* | x
COC(=O)c1sccc1NC(=O)c1ccc(C)o1 | -4% | 1% | -9% | -7% | -14%
COC(=O)c1sc(SC)c(S(=O)(=O)C(C)C)c1N | -2% | 6% | -1% | 1% | x
Cn1c(NCc2ccc(Cl)cc2)nc2ccccc21 | 3.5µM* | u | 2.5µM* | 9.5µM* | 11µM*
CCOC(=O)CSc1nc2ccc(C)cc2cc1C#N | 1.4µM* | 2.3µM* | 2.8µM* | 12µM* | 16µM*
Cc1ccc(NC(=O)c2ccc(F)cc2)cc1S(=O)(=O)N1CCCCCC1 | -10% | -10% | 3% | u | -36%
COc1cccc(OC(=O)c2cc3ccccc3oc2=O)c1 | -3% | 11% | 2% | 13µM* | -3%
Cc1nn2c(=O)cc(COC(=O)c3cccc(NC(=O)COc4ccccc4C)c3)nc2s1 | x | x | x | 24µM* | x
CC(C)(C)SCCNC(=O)c1ccccc1 | 3.2µM* | 15% | u | u | 30%
COc1ccc(N/C=C2\CCc3ccccc3C2=O)cc1 | 0.1µM* | u | 0.25µM* | 0.054µM* | x
COc1ccc(/C=N/NC(=O)c2cc(-c3ccccc3)nc3ccccc23)c(OC)c1 | 12% | -6% | 3% | 17µM* | x
Cc1c([N+](=O)[O-])cc(S(=O)(=O)Nc2ccc(-c3ccc(N4CCCC4)nn3)cc2)cc1[N+](=O)[O-] | 9% | 3% | -2% | 19µM* | x
CCOC(=O)Cc1csc(NC(=O)Nc2cccs2)n1 | 24% | 7% | u | 21µM* | x
O=C(CSc1ncccc1C(=O)O)c1cccc(C(F)(F)F)c1 | u | u | 19% | 24µM* | u
O=[N+]([O-])c1ccc(N=Nc2c(O)[nH]c3ccc(F)cc23)cc1 | u | u | 2.8µM* | -23% | x
Cc1cc(OCC(=O)N[C@@H](Cc2ccccc2)c2nc3ccccc3[nH]2)ccc1Cl | -3% | 7% | -1% | 4% | 4%
O=C(CSc1nc2ccccc2o1)NCc1ccc2c(c1)OCO2 | 3% | 21µM* | -1% | u | u
O=C(/C(=C(\[O-])c1ccccc1)[n+]1ccc2ccccc2c1)c1ccccc1 | 2% | 11% | 8% | 24µM* | 5%
CCC1=[N+](CC(=O)c2ccc(C)cc2)CCn2c(C)ccc21 | 0.89µM* | 12% | 2.2µM* | -1% | u
Cc1cc(N2CCOCC2)nc2ccc(NC(=O)CCC(=O)N3CCCCC3)cc12 | 4µM* | u | u | u | 8.9µM*
CCc1nc(N)c(C#N)c(-c2ccco2)c1C | -4% | 1% | -3% | 2% | 3%
COc1ccc(-c2nsc3c(N4CCCCC4C)ncnc23)cc1 (centres undefined) | -44% | -9% | -29% | 0.34µM* | -73%
O=C(COC(=O)c1ccccc1)NC(=O)NC1CCCC1 | -3% | 2% | -2% | -5% | x
O=C(N/N=C/c1ccco1)c1ccc(NC(=O)c2ccccc2Cl)cc1 | 1% | -1% | 1% | 5% | 2%
CC1(C)Cc2nc3sc4c(=O)n(CC(=O)NCc5ccccc5)cnc4c3cc2CO1 | -6% | 10% | -13% | u | 16%
Cc1ccc(NC(=O)COc2ccc3c(c2)OCO3)c(Cl)c1 | u | u | 2.8µM* | 1.5µM* | x
